Experimental data taken from paper PMC7862700, “An all-to-all approach to the identification of sequence-specific readers for epigenetic DNA modifications on cytosine”.

What was measured:
Test in all cases: DAPPL (digital affinity profiling via proximity ligation, sequencing); 10 mM Tris-HCl pH 7.5, 50 mM NaCl, 1 mM DTT, 4% glycerol, room temperature, 30 min; GST-TFs on glutathione beads, 16-mer random dsDNA library, 0.1% formaldehyde crosslink after washing; high values mean tight binding
Details in all cases: protein: recombinant; tags: N-terminal GST; dsDNA, one strand shown
ELK1 = target: T1, ELK1 (Homo sapiens, UniProt P19419 1-428)
T1 sequence: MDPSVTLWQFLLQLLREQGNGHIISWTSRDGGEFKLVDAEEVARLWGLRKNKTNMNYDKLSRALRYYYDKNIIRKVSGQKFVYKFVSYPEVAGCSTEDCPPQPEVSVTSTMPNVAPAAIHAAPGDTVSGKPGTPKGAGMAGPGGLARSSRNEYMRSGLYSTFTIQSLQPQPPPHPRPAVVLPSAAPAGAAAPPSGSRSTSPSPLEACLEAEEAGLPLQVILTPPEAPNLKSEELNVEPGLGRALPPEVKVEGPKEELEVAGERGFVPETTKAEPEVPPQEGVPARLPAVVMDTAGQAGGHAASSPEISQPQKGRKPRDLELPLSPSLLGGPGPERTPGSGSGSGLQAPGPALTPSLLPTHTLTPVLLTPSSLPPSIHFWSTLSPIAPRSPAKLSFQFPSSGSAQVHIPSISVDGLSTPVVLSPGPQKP
Outline: (§1)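 Sequencing on an Illumina NextSeq500 followed washing, crosslinking with 0.1% formaldehyde, proximity ligation (BsaI/T4 ligase, 1 h, 37 °C) and PCR amplification of pools that had been incubated for 30 min at room temperature with 200 nmole of a random double-stranded 16-mer DNA library in Tris/NaCl/DTT/glycerol buffer. Each pool held DNA-barcoded human transcription factors, expressed in yeast as GST fusions and captured on glutathione beads, plus a tag-only sample. Binding signal is a hexamer's read frequency for a factor divided by its frequency in the tag-only sample.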

GABPA = target: T2, GABPA (Homo sapiens, UniProt Q06546 1-454)
T2 sequence: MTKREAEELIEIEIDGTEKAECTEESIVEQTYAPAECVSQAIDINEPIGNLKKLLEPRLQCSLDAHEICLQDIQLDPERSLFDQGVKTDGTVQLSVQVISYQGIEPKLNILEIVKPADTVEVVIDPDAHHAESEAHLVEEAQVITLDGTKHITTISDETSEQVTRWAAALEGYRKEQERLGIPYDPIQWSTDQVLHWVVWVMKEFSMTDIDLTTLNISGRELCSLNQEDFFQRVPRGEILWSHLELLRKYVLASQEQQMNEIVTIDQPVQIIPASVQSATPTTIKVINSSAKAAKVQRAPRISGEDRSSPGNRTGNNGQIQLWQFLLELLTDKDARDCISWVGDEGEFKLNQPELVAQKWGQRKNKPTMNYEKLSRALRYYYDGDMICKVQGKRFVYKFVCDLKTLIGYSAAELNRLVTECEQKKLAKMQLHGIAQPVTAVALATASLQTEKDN
Outline: as §1

ERG = target: T3, ERG (Homo sapiens, UniProt P11308 1-479)
T3 sequence: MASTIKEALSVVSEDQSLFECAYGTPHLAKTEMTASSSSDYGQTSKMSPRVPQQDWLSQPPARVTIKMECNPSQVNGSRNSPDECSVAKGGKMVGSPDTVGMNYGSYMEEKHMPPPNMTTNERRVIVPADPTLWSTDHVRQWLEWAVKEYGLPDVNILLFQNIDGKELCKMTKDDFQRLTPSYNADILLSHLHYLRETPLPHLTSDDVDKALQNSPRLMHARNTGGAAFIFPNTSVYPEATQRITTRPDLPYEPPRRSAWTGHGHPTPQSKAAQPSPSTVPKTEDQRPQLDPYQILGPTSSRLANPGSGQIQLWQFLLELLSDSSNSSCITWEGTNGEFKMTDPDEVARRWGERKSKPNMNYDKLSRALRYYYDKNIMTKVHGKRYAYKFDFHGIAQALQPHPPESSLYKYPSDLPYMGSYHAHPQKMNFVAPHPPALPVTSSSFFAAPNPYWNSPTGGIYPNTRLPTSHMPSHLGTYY
Outline: as §1

ELF1 = ELF1 (Homo sapiens, UniProt P32519 1-619)
Outline: as §1

EHF = target: T4, EHF (Homo sapiens, UniProt Q9NZC4 1-300)
T4 sequence: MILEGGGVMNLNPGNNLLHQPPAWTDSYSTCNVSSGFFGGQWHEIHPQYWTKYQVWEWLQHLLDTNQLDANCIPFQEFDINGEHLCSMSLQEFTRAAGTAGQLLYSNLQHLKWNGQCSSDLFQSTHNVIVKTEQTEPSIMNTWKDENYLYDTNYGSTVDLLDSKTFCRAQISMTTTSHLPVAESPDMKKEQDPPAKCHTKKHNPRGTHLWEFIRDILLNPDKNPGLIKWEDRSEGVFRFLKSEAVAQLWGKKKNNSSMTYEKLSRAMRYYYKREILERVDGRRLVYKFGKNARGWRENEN
Outline: as §1

SPIB = SPIB (Homo sapiens, UniProt Q01892 1-262)
Outline: as §1

ETV5 = ETV5 (Homo sapiens, UniProt P41161 1-510)
Outline: as §1

ELF4 = ELF4 (Homo sapiens, UniProt Q99607 1-663)
Outline: as §1

ELK4 = target: T5, ELK4 (Homo sapiens, UniProt P28324-2 1-405)
T5 sequence: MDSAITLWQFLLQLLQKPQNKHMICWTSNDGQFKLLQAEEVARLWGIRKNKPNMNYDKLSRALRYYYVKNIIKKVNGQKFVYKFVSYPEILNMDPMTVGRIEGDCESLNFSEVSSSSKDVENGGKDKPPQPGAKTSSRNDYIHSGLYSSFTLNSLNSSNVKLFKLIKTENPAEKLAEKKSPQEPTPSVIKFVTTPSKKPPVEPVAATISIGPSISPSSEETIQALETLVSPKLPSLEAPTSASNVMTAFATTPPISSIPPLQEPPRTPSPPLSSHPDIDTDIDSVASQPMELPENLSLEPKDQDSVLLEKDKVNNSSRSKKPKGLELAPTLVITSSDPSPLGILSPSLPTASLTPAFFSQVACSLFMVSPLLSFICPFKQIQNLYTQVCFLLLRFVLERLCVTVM
Outline: as §1

ETV2 = target: T6, ETV2 (Homo sapiens, UniProt O00321 1-342)
T6 sequence: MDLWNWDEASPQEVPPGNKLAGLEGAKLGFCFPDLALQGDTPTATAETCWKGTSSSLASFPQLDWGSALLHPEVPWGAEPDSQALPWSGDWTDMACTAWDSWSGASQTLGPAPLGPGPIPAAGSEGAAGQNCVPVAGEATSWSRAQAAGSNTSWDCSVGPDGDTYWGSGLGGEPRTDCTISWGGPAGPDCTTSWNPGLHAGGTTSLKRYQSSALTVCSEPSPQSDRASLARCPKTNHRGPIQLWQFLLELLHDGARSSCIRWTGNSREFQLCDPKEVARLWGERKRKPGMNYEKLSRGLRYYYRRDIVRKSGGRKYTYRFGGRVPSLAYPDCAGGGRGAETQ
Outline: as §1

ELF3 = target: T7, ELF3 (Homo sapiens, UniProt P78545 1-371)
T7 sequence: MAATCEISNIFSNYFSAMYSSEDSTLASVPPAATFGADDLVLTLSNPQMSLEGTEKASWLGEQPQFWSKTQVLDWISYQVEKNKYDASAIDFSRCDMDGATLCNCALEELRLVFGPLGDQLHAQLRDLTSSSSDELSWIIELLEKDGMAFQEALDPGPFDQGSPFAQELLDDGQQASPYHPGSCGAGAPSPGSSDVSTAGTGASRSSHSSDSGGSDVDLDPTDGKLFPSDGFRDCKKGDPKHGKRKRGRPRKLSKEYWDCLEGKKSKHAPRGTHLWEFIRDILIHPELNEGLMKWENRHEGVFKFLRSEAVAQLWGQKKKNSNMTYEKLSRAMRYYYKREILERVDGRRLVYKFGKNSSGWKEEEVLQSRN
Outline: as §1

ETV1 = ETV1 (Homo sapiens, UniProt P50549 1-477)
Outline: as §1

ERF = target: T8, ERF (Homo sapiens, UniProt P50548 1-548)
T8 sequence: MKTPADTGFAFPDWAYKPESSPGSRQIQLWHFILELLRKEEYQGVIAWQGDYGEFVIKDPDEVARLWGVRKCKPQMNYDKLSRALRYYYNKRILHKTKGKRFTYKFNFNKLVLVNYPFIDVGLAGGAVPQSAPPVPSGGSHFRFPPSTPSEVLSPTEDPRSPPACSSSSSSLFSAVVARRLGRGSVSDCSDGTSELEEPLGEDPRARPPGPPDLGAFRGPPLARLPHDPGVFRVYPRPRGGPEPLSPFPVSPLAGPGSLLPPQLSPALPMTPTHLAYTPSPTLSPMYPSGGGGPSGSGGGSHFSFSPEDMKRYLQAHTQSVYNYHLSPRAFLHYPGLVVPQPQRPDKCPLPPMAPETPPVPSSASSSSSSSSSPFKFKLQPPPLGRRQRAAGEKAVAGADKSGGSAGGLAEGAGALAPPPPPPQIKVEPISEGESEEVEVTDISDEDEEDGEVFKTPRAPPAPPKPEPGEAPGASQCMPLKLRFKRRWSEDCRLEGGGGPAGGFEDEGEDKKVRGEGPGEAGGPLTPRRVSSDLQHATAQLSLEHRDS
Outline: as §1

ETV3L = target: T9, ETV3L (Homo sapiens, UniProt Q6ZN32 1-361)
T9 sequence: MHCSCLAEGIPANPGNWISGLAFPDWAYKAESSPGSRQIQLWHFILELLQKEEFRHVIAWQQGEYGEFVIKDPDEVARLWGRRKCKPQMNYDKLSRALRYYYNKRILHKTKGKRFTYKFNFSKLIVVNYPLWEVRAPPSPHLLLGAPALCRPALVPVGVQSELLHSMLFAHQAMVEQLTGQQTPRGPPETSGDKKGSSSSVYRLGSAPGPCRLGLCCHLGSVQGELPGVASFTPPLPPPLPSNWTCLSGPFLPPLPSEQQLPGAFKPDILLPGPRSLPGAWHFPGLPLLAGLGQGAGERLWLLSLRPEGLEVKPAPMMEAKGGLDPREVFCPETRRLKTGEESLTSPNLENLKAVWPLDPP
Outline: as §1

ETS2 = target: T10, ETS2 (Homo sapiens, UniProt P15036 1-469)
T10 sequence: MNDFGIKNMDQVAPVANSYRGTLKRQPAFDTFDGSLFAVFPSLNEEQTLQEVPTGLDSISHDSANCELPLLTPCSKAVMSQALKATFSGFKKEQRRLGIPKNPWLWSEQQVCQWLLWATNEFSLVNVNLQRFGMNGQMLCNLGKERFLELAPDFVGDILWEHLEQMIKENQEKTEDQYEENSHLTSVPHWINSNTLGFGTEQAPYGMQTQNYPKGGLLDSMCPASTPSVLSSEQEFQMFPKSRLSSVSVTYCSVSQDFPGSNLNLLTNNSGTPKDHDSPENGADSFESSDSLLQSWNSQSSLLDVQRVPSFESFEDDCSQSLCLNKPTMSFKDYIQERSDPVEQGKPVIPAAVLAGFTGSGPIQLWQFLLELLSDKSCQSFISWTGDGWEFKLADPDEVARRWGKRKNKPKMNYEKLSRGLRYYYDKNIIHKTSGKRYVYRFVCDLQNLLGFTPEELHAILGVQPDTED
Outline: as §1

SPDEF = target: T11, SPDEF (Homo sapiens, UniProt O95238 1-335)
T11 sequence: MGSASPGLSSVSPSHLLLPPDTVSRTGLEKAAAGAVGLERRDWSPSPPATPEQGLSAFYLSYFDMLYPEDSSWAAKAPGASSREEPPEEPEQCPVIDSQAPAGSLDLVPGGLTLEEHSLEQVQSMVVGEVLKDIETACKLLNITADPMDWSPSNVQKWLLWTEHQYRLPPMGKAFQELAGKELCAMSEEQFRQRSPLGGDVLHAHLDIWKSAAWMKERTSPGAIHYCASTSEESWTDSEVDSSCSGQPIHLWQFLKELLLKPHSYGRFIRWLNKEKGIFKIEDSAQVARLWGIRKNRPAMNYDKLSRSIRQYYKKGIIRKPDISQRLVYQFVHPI
Outline: as §1

ETV7 = target: T12, ETV7 (Homo sapiens, UniProt Q9Y603 1-341)
T12 sequence: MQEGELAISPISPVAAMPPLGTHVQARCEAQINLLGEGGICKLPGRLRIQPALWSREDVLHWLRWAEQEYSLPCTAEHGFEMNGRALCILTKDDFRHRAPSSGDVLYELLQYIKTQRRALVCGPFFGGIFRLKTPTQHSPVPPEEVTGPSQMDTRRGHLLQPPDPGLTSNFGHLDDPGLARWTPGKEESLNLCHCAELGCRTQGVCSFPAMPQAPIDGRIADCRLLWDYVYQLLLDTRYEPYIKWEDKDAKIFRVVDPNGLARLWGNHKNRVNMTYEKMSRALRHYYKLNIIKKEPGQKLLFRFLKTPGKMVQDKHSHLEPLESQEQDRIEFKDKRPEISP
Outline: as §1

ETV3 = target: T13, ETV3 (Homo sapiens, UniProt P41162-2 1-143)
T13 sequence: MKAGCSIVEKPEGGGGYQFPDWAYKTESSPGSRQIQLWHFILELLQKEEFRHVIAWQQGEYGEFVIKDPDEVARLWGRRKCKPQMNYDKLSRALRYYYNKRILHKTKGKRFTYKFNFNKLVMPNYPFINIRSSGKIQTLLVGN
Outline: as §1

ETV6 = ETV6 (Homo sapiens, UniProt P41212 1-452)
Outline: as §1

Chain of ETV1 (P50549 whole entry): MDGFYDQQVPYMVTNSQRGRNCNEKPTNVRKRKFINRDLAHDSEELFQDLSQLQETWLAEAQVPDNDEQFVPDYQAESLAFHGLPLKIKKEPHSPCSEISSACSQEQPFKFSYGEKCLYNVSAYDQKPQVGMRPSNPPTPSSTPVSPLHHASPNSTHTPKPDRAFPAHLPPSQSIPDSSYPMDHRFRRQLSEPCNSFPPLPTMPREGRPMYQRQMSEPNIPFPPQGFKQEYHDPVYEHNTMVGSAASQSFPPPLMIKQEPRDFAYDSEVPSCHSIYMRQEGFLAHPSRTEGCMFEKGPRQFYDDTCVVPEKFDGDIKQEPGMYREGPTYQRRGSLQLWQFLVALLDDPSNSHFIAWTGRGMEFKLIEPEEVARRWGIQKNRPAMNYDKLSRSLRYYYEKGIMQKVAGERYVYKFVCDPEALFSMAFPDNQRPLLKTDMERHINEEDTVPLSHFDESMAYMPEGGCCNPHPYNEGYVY
Chain of ELF4 (Q99607 whole entry): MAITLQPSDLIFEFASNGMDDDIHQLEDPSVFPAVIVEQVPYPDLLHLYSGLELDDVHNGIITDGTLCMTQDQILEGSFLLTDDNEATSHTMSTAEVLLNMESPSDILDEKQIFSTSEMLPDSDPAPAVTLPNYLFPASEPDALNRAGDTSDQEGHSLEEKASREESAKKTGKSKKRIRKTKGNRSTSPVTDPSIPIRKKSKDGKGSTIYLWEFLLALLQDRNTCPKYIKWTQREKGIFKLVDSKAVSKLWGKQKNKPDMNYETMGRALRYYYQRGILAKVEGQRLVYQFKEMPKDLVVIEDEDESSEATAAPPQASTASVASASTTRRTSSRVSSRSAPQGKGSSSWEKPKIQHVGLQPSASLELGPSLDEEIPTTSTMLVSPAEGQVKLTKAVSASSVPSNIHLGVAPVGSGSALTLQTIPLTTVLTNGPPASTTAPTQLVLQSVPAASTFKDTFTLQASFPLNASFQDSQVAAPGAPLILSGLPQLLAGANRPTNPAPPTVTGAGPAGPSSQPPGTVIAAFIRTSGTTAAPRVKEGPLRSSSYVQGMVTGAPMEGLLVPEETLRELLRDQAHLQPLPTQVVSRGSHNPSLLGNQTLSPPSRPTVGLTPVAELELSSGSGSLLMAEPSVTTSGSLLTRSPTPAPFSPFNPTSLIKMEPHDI
Chain of SPIB (Q01892 whole entry): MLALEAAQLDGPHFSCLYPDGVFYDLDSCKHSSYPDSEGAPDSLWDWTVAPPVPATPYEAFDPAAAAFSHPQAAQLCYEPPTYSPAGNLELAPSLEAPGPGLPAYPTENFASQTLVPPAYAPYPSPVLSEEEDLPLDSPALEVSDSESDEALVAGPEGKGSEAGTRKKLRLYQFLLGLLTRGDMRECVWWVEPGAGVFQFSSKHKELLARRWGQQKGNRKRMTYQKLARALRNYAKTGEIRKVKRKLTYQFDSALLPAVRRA
Chain of ELF1 (P32519 whole entry): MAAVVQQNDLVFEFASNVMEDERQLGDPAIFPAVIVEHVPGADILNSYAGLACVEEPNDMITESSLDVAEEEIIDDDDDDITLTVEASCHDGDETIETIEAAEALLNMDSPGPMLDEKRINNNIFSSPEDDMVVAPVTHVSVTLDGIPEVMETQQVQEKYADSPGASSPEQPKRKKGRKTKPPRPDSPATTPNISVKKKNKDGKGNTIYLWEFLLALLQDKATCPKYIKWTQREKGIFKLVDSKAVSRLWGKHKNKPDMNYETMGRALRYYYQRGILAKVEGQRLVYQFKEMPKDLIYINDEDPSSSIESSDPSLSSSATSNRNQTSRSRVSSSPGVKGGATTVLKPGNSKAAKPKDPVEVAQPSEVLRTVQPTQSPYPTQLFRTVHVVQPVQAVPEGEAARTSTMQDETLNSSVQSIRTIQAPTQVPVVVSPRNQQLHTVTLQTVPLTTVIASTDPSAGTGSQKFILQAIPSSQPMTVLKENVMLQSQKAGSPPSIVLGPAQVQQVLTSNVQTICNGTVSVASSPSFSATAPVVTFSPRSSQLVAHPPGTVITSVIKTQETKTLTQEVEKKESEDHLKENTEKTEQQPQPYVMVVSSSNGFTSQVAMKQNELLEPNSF
Chain of ETV6 (P41212 whole entry): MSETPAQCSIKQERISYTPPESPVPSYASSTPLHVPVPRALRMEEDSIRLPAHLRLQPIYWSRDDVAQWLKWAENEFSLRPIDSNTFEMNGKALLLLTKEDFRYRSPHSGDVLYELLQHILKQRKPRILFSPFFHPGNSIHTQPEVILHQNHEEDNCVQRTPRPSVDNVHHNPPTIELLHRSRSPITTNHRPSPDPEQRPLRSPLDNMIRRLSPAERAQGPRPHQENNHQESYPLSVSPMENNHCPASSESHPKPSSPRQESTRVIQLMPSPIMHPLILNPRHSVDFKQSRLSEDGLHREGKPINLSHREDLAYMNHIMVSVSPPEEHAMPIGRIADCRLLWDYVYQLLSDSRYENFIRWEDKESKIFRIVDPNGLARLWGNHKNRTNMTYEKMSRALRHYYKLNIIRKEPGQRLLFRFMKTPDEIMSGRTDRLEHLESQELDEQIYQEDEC
Chain of ETV5 (P41161 whole entry): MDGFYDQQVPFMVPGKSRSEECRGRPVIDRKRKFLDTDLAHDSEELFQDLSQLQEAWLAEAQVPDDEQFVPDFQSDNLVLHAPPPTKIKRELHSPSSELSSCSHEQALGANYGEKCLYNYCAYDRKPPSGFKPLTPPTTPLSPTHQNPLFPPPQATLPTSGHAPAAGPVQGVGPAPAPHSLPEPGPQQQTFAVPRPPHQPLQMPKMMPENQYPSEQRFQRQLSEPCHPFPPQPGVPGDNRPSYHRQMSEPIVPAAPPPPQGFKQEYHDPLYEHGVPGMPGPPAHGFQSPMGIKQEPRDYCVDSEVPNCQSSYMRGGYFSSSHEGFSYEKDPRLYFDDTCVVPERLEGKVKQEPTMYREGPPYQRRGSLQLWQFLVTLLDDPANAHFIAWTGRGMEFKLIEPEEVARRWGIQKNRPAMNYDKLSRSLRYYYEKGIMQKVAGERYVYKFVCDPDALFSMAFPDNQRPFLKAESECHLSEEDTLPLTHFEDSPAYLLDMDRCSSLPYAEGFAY

With TATGTC the binding signal (ELK1) was 1.05 fold enrichment (6-mer frequency, TF over GST control), the binding signal (GABPA) was 1.17 fold enrichment (6-mer frequency, TF over GST control) and the binding signal (ERG) was 1.08 fold enrichment (6-mer frequency, TF over GST control). The binding signal (ELF1) was 1.11 fold enrichment (6-mer frequency, TF over GST control), the binding signal (EHF) was 1.02 fold enrichment (6-mer frequency, TF over GST control) and the binding signal (SPIB) was 1.16 fold enrichment (6-mer frequency, TF over GST control). The binding signal (ETV5) was 1.07 fold enrichment (6-mer frequency, TF over GST control), the binding signal (ELF4) was 1.14 fold enrichment (6-mer frequency, TF over GST control) and the binding signal (ELK4) was 1.05 fold enrichment (6-mer frequency, TF over GST control). The binding signal (ETV2) was 1.02 fold enrichment (6-mer frequency, TF over GST control), the binding signal (ELF3) was 1.06 fold enrichment (6-mer frequency, TF over GST control) and the binding signal (ETV1) was 1.05 fold enrichment (6-mer frequency, TF over GST control). For the same sequence, the binding signal (ERF) was 1.08 fold enrichment (6-mer frequency, TF over GST control), the binding signal (ETV3L) was 1.16 fold enrichment (6-mer frequency, TF over GST control) and the binding signal (ETS2) was 1.13 fold enrichment (6-mer frequency, TF over GST control). For the same sequence, the binding signal (SPDEF) was 1.14 fold enrichment (6-mer frequency, TF over GST control), the binding signal (ETV7) was 1.06 fold enrichment (6-mer frequency, TF over GST control) and the binding signal (ETV3) was 1.13 fold enrichment (6-mer frequency, TF over GST control). For the same sequence, the binding signal (ETV6) was 1.07 fold enrichment (6-mer frequency, TF over GST control).
